Columns and labels:
Experiment in all cases: DAPPL (digital affinity profiling via proximity ligation, sequencing); 10 mM Tris-HCl pH 7.5, 50 mM NaCl, 1 mM DTT, 4% glycerol, room temperature, 30 min; GST-TFs on glutathione beads, 16-mer random dsDNA library, 0.1% formaldehyde crosslink after washing; high values mean tight binding
FEV = biological target: T1, FEV (Homo sapiens, UniProt Q99581 1-238); settings: protein: recombinant; tags: N-terminal GST; dsDNA, one strand shown
T1 sequence: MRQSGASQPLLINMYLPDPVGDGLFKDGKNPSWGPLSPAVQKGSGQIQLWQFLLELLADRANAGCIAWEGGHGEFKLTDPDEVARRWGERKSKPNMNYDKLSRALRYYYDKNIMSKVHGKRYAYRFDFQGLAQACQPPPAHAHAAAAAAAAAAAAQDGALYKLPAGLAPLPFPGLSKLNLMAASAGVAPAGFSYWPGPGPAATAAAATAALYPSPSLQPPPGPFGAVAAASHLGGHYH
How it was run: (§1)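 Beads coated with glutathione captured GST-fused human transcription factors that had been expressed in yeast, and the factors were then given DNA barcodes and pooled with a tag-only sample. The pools were incubated with 200 nmole of a random double-stranded 16-mer DNA library in Tris/NaCl/DTT/glycerol buffer for 30 min at room temperature, washed, crosslinked with 0.1% formaldehyde and proximity-ligated with BsaI/T4 ligase at 37 °C for 1 h. PCR amplification and Illumina NextSeq500 sequencing came last. Binding signal is each hexamer's read frequency for a factor divided by its frequency for the tag-only sample.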

ETV5 = ETV5 (Homo sapiens, UniProt P41161 1-510); settings: protein: recombinant; tags: N-terminal GST; dsDNA, one strand shown
Sequence of ETV5 (P41161 whole entry): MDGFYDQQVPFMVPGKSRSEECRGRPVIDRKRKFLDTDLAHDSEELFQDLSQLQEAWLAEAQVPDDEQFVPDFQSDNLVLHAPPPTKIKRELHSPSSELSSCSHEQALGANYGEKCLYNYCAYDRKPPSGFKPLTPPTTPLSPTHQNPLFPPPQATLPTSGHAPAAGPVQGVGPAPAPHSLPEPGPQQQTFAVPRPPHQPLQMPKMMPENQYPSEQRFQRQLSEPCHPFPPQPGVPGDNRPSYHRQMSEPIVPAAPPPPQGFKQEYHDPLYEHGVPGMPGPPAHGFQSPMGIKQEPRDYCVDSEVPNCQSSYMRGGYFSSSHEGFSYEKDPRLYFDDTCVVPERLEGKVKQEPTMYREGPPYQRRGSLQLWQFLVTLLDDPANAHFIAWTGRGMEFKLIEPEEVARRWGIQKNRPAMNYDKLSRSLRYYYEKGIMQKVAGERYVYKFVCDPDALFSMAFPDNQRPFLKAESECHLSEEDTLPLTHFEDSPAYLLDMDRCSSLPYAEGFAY
How it was run: as §1

HSF1 = HSF1 (Homo sapiens, UniProt Q00613 1-529); settings: protein: recombinant; tags: N-terminal GST; chain copies: 3; dsDNA, one strand shown
Sequence of HSF1 (Q00613 whole entry): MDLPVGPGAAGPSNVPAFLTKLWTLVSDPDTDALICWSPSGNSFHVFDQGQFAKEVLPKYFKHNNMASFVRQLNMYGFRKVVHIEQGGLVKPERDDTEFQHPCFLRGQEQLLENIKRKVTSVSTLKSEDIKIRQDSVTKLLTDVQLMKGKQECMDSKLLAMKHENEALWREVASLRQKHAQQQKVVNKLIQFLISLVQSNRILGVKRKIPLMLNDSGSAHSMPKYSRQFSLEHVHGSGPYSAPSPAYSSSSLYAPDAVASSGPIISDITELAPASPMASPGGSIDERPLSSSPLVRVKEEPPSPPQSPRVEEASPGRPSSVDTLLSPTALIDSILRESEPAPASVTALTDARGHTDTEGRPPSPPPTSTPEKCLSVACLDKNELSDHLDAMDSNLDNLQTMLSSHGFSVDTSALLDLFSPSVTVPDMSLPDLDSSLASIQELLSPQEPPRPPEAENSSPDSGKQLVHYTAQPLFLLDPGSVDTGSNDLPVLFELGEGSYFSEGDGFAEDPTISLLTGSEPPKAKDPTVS
How it was run: as §1

SPIC = biological target: T2, SPIC (Homo sapiens, UniProt Q8N5J4 1-248); settings: protein: recombinant; tags: N-terminal GST; dsDNA, one strand shown
T2 sequence: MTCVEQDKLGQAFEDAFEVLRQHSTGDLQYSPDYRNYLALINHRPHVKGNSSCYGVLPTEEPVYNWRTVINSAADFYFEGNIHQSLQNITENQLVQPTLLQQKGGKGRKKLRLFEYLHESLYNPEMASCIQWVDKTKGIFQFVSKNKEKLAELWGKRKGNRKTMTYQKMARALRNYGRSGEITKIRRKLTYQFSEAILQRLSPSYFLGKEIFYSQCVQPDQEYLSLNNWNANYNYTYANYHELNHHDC
How it was run: as §1

ELF4 = ELF4 (Homo sapiens, UniProt Q99607 1-663); settings: protein: recombinant; tags: N-terminal GST; dsDNA, one strand shown
Sequence of ELF4 (Q99607 whole entry): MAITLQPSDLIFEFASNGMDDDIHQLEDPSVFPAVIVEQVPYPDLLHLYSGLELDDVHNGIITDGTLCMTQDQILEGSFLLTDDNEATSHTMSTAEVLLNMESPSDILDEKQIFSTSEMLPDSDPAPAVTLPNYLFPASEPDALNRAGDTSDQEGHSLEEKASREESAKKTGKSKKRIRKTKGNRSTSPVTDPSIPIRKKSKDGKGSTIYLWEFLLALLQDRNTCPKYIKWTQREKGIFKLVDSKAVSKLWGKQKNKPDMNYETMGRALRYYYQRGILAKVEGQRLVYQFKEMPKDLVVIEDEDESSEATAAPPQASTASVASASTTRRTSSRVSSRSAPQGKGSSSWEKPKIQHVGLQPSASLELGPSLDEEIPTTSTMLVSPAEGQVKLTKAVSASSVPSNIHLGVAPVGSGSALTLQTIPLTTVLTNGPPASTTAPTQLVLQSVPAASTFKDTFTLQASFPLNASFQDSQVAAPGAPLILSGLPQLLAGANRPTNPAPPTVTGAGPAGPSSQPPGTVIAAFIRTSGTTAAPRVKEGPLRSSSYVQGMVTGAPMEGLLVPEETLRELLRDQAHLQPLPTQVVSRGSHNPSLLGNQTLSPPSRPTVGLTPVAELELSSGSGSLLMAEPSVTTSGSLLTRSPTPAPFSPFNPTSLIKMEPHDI
How it was run: as §1

ELK4 = biological target: T3, ELK4 (Homo sapiens, UniProt P28324-2 1-405); settings: protein: recombinant; tags: N-terminal GST; dsDNA, one strand shown
T3 sequence: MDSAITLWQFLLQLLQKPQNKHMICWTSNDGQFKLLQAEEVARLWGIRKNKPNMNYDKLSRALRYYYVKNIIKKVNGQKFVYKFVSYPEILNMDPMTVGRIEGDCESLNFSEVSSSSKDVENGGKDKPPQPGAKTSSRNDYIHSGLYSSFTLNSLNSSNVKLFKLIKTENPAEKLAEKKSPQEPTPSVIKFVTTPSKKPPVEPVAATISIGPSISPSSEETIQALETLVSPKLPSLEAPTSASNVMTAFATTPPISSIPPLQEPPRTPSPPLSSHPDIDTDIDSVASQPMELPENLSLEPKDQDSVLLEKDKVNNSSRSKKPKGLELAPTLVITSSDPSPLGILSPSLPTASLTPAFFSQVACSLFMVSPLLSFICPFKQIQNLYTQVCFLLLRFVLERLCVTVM
How it was run: as §1

ETV2 = biological target: T4, ETV2 (Homo sapiens, UniProt O00321 1-342); settings: protein: recombinant; tags: N-terminal GST; dsDNA, one strand shown
T4 sequence: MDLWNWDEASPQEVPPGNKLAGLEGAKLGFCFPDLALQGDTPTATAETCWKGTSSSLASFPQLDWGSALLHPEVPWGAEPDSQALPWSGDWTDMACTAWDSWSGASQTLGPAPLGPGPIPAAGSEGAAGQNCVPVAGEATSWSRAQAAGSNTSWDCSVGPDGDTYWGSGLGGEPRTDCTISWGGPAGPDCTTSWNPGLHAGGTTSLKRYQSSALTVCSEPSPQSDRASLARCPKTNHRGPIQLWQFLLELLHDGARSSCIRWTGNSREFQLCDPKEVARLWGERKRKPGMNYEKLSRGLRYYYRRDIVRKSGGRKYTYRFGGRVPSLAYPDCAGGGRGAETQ
How it was run: as §1

ELF3 = biological target: T5, ELF3 (Homo sapiens, UniProt P78545 1-371); settings: protein: recombinant; tags: N-terminal GST; dsDNA, one strand shown
T5 sequence: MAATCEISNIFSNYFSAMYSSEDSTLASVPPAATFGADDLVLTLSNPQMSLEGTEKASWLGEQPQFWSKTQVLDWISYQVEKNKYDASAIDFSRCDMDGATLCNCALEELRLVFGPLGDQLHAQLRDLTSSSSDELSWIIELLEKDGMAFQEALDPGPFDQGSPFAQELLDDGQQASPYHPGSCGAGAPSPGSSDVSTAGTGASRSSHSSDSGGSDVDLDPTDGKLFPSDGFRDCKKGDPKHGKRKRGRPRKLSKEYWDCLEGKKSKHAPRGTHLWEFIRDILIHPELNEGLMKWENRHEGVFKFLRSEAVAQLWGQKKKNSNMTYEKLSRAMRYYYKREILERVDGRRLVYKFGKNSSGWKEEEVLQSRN
How it was run: as §1

CRX = CRX (Homo sapiens, UniProt O43186 1-299); settings: protein: recombinant; tags: N-terminal GST; dsDNA, one strand shown
Sequence of CRX (O43186 whole entry): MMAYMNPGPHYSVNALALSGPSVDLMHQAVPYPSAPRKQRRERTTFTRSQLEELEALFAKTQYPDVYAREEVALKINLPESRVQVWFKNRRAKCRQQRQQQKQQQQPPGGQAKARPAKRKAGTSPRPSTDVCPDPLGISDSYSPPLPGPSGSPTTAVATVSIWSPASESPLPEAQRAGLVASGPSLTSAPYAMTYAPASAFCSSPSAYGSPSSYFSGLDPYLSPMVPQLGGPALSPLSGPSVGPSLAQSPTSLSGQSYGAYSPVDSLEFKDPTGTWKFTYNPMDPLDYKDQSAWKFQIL
How it was run: as §1

ETV1 = ETV1 (Homo sapiens, UniProt P50549 1-477); settings: protein: recombinant; tags: N-terminal GST; dsDNA, one strand shown
Sequence of ETV1 (P50549 whole entry): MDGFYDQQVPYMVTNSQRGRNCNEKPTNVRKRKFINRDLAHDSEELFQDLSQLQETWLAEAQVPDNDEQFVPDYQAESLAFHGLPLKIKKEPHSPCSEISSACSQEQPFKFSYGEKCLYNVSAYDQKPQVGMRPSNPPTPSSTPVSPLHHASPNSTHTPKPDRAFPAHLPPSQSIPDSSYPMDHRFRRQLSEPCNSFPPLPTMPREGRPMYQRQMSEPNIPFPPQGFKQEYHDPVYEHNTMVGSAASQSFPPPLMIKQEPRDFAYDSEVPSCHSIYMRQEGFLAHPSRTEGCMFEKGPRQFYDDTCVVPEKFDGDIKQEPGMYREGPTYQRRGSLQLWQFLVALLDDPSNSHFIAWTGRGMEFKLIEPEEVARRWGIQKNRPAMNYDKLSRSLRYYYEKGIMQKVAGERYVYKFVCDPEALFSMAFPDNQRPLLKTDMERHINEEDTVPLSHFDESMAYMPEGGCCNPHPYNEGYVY
How it was run: as §1

ERF = biological target: T6, ERF (Homo sapiens, UniProt P50548 1-548); settings: protein: recombinant; tags: N-terminal GST; dsDNA, one strand shown
T6 sequence: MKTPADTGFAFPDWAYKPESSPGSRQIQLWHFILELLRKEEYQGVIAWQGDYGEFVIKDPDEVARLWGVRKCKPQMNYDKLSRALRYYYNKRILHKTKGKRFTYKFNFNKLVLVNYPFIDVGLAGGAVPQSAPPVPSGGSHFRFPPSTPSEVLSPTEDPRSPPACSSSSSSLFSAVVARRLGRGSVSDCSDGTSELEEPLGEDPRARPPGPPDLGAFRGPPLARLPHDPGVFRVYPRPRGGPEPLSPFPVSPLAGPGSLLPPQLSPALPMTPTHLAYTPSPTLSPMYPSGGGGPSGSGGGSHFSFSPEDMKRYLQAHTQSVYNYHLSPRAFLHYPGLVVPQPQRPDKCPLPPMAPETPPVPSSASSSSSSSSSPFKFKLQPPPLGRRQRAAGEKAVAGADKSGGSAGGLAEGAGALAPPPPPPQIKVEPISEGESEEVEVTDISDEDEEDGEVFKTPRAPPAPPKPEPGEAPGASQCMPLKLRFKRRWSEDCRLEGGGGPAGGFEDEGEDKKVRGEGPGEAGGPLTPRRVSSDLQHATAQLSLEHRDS
How it was run: as §1

ETV3L = biological target: T7, ETV3L (Homo sapiens, UniProt Q6ZN32 1-361); settings: protein: recombinant; tags: N-terminal GST; dsDNA, one strand shown
T7 sequence: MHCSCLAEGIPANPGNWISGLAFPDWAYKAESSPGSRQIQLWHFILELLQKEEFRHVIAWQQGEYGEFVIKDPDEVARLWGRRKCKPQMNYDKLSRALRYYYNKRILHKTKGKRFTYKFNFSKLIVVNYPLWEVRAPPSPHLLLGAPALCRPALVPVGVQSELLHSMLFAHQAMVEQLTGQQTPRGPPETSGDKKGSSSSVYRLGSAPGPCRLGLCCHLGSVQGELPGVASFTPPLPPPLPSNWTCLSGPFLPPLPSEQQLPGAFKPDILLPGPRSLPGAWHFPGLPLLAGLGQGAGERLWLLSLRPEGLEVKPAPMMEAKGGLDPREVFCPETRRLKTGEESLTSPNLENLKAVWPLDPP
How it was run: as §1

ETS2 = biological target: T8, ETS2 (Homo sapiens, UniProt P15036 1-469); settings: protein: recombinant; tags: N-terminal GST; dsDNA, one strand shown
T8 sequence: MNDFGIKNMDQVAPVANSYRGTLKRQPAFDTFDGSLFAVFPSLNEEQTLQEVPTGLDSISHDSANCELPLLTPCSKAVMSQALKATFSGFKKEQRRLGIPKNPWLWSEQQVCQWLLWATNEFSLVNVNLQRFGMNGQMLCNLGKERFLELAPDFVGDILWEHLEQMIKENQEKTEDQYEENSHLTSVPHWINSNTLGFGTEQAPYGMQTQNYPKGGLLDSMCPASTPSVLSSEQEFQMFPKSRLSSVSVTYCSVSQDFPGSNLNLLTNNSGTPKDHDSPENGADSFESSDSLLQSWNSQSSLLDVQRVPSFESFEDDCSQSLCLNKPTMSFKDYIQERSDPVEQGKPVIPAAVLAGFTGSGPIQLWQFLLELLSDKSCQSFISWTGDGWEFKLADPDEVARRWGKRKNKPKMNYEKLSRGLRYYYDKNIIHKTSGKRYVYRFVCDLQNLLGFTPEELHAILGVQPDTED
How it was run: as §1

SPDEF = biological target: T9, SPDEF (Homo sapiens, UniProt O95238 1-335); settings: protein: recombinant; tags: N-terminal GST; dsDNA, one strand shown
T9 sequence: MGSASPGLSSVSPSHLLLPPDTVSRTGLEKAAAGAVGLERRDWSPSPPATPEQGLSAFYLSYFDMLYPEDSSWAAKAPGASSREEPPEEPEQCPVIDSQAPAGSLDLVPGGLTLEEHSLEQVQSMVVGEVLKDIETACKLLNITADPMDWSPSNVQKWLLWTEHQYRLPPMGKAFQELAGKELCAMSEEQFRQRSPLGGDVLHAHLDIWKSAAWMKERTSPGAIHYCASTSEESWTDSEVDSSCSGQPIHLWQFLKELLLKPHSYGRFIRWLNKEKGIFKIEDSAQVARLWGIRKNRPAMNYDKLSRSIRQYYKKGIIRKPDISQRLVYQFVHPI
How it was run: as §1

ETV7 = biological target: T10, ETV7 (Homo sapiens, UniProt Q9Y603 1-341); settings: protein: recombinant; tags: N-terminal GST; dsDNA, one strand shown
T10 sequence: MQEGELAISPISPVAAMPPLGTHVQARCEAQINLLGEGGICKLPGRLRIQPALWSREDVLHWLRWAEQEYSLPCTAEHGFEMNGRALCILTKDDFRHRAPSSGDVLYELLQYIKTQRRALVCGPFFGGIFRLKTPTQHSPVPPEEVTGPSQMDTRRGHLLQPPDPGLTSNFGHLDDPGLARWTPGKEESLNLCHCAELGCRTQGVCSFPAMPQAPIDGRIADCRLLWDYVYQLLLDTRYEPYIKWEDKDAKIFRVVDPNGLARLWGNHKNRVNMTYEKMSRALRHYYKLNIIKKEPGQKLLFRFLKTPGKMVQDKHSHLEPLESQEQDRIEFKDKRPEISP
How it was run: as §1

ELF5 = biological target: T11, ELF5 (Homo sapiens, UniProt Q9UKW6-2 1-255); settings: protein: recombinant; tags: N-terminal GST; dsDNA, one strand shown
T11 sequence: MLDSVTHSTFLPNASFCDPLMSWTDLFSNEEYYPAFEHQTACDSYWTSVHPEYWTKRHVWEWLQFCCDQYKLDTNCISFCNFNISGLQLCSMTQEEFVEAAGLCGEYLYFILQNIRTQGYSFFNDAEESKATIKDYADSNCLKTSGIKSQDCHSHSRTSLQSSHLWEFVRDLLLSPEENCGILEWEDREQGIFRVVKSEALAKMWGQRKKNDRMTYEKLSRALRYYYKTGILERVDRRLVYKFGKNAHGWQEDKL
How it was run: as §1

ETV3 = biological target: T12, ETV3 (Homo sapiens, UniProt P41162-2 1-143); settings: protein: recombinant; tags: N-terminal GST; dsDNA, one strand shown
T12 sequence: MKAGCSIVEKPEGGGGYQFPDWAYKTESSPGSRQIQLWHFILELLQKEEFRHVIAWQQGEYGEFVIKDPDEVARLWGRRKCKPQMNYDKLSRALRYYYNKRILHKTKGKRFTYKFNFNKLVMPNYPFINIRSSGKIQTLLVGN
How it was run: as §1

ETV6 = ETV6 (Homo sapiens, UniProt P41212 1-452); settings: protein: recombinant; tags: N-terminal GST; dsDNA, one strand shown
Sequence of ETV6 (P41212 whole entry): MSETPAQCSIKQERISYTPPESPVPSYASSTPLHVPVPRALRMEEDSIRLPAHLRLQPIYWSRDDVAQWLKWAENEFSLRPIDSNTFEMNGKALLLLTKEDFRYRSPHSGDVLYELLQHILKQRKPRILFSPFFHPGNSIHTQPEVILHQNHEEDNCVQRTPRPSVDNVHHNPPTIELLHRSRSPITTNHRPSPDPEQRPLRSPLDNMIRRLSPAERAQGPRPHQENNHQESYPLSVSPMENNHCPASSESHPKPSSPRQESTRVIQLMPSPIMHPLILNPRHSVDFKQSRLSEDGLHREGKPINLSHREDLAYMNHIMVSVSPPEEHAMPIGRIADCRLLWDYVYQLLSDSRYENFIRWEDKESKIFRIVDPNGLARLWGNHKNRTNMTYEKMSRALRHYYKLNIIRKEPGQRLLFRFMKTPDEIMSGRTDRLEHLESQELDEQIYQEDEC
How it was run: as §1

## GAATTT
FEV
  binding signal: 1.19 fold enrichment (6-mer frequency, TF over GST control)
ETV5
  binding signal: 1.26 fold enrichment (6-mer frequency, TF over GST control)
HSF1
  binding signal: 1.7 fold enrichment (6-mer frequency, TF over GST control)
SPIC
  binding signal: 1.39 fold enrichment (6-mer frequency, TF over GST control)
ELF4
  binding signal: 1.25 fold enrichment (6-mer frequency, TF over GST control)
ELK4
  binding signal: 1.31 fold enrichment (6-mer frequency, TF over GST control)
ETV2
  binding signal: 1.14 fold enrichment (6-mer frequency, TF over GST control)
ELF3
  binding signal: 1.13 fold enrichment (6-mer frequency, TF over GST control)
CRX
  binding signal: 1.39 fold enrichment (6-mer frequency, TF over GST control)
ETV1
  binding signal: 1.24 fold enrichment (6-mer frequency, TF over GST control)
ERF
  binding signal: 1.27 fold enrichment (6-mer frequency, TF over GST control)
ETV3L
  binding signal: 1.21 fold enrichment (6-mer frequency, TF over GST control)
ETS2
  binding signal: 1.28 fold enrichment (6-mer frequency, TF over GST control)
SPDEF
  binding signal: 1.23 fold enrichment (6-mer frequency, TF over GST control)
ETV7
  binding signal: 1.29 fold enrichment (6-mer frequency, TF over GST control)
ELF5
  binding signal: 1.3 fold enrichment (6-mer frequency, TF over GST control)
ETV3
  binding signal: 1.29 fold enrichment (6-mer frequency, TF over GST control)
ETV6
  binding signal: 1.2 fold enrichment (6-mer frequency, TF over GST control)
